High-throughput results (PubChem)
RAD52 anneal inh – RAD52 DNA annealing inhibitors, primary screen, biochemical, FRET, single point, set 2; 360,000 compounds, 0.46% hits; DNA repair protein RAD52 homolog (Homo sapiens), P43351; recombinant RAD52 DNA annealing, FRET fluorescence; AID 651710, 2012; inhibition, % at 18.7 µM;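 active = every replicate showing at least 50% inhibition; inconclusive = mean inhibition at least 50% but not in every replicate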
Target sequence (P43351 whole entry, looked up): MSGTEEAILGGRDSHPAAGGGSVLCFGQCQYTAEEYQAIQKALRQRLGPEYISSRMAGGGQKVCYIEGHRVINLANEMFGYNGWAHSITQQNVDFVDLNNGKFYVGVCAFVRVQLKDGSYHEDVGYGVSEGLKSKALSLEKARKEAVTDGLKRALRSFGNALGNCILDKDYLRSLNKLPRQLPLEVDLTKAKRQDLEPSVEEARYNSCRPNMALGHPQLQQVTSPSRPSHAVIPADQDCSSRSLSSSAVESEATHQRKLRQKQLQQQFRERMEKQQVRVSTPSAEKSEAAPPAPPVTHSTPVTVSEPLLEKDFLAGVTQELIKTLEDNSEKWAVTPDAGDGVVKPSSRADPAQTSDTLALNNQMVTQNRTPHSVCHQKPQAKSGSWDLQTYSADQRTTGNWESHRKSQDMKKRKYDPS
CFTR F508del cor – F508del CFTR correction, initial screen, CFBE line, single point; activity (quench increase), % at 7.58 µM; CFBE cells, YFP halide quenching; stimulated with forskolin plus potentiator P3; % fluorescence drop versus neutral controls; 350,000 compounds, 0.36% hits;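 active = mean added fluorescence quench of at least 8% versus neutral control, with both replicates also reaching 8%; inconclusive = only one of the mean or replicate conditions met; inactive = mean below 8% and not both replicates reaching 8%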;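 note: cells transiently co-express mutant CFTR-F508del with the halide-sensitive YFP; corrector assay measuring rescue of mutant channel to the surface after 24 h compound exposure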
INS-1E GSIS act – GLuc luminescence reporter in INS-1E cells, primary screen for activators of glucose-dependent secretion of insulin; INS-1E GLuc reporter insulin secretion, 2-3 h; activation, % at 16.6 µM; 370,000 compounds, 0.61% hits; AID 743287, 2014;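 active = lowest replicate activation of at least 40%, so every replicate reaches that level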;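 note: 0% = median of neutral control wells and 100% = median of IBMX positive control wells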
EWS-Fli inh – EWS/Fli-driven NR0B1 reporter inhibitors, primary screen, A673 cells, NR0B1 luciferase, luminescence, MLPCN library. viability-normalised. 350,000 compounds, 0.67% hits. inhibition, % at 12.6 µM. AID 651661, 2012;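 active = mean inhibition of at least 50% after viability correction, with every replicate also passing that limit; inconclusive = mean reaches 50% but only one of two replicates passes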;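 note: firefly luciferase signal divided by Alamar Blue viability fluorescence both relative to DMSO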
LGR2 inh – inhibitors of bursicon-induced LGR2 CRE-luciferase signal, primary screen, cell-based, HEK293, CRE-luciferase reporter, bursicon stimulation; AID 720647, 2013; 380,000 compounds, 0.35% hits; bursicon-stimulated, 4 h; inhibition, % at 9.99 µM;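 active = drop in luminescence signal, shown as inhibition above about 50% in the replicate tests, limit read from the data, passing the limit was not always enough; inconclusive = probably only some replicates passing the limit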;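 note: agonist challenge used bursicon conditioned medium at about half maximal strength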
RAD54 inh – inhibitors of human RAD54 branch migration, primary screen, biochemical, fluorescence, single point | DNA repair and recombination protein RAD54-like (Homo sapiens), Q92698 | RAD54 Holliday junction branch migration, FAM/BHQ fluorescence | inhibition, % at 10.4 µM | 360,000 compounds, 0.14% hits | AID 602329, 2012;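 active = mean normalized replicate activity at least 40 and at least half of replicates scoring 40 or more; inconclusive = only one of the two criteria met; inactive = mean below 40 and under half of replicates reaching 40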;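 note: 0% = median of neutral control wells and 100% = median of positive control wells; inhibitors cause a drop in the FAM fluorescence signal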
DNA binder FP – DNA binders by acridine orange displacement, dose response, counter-screen for EWS/Fli inhibitor project, biochemical, fluorescence polarization, cherry-pick. shares compounds with EWS-Fli inh. AC35, µM (top dose mostly 68 µM), without a hit: top-dose activity change, negative = DNA binding. 640 compounds, 2% hits. AID 720586, 2013. salmon sperm DNA acridine orange fluorescence polarization;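 active = fitted curve reaches a 35% signal fall AC35 below twice the sample's top valid tested dose, actives reach about 48 µM in these data; inactive = the rest, including activity in the rising direction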;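 note: lower polarization ratio signals compound binding to DNA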
* hit, by the source's call; ? = inconclusive; . = no result shown; ! = not confirmed by another sample. Sampled rows, rich in hits. Any-hit rate of the full collection: about 1.8%.

SMILES | RAD52 anneal inh | CFTR F508del cor | INS-1E GSIS act | EWS-Fli inh | LGR2 inh | RAD54 inh | DNA binder FP
CN(C)c1ccc(N=Nc2ccccc2Br)cc1 | -14.4 | -1.5 | -10.1 | 52.8* | ? | 3.3 | -5.2%
COC(=O)C(Cc1ccccc1)NC(=O)CSc1nc(C)cc(=O)[nH]1 (stereo not drawn) | -3.2 | -1.7 | 10.7 | -8.4 | -2.3 | -1.0 | .
Cn1ccc2c(N(Cc3ccccc3)Cc3ccccc3)cc3c(c21)C1CCC3C1 (stereo not drawn) | -11.7 | -2.7 | 15.1 | -1.8 | -7.4 | -2.1 | .
N#C[C@H]1[C@H](c2ccc(C#Cc3ccccc3F)cc2)[C@@H](CO)N1C(=O)C1CCOCC1 | -75.7 | -2.4 | 4.6 | 67.3* | 43.4 | -24.0 | -9.2%
CCOc1ccc(/C=C2\CCc3ccccc3C2=O)cc1 | 1.5 | 2.4 | 3.5 | 70.0* | ? | 1.0 | -7.1%
CCCCc1c(-c2ccccc2OC)ncn1CCc1ccc(OC)cc1 | 6.4 | -2.1 | 1.2 | 3.7 | 30.7 | . | .
CN(C)CC#Cc1ccc([C@H]2[C@@H](CO)N3CCCCN(C(=O)CN(C)C)C[C@@H]23)cc1 | 47.7 | -1.2 | 2.9 | 6.9 | 1.3 | -14.9 | .
COc1cc(/C=C/C(=O)/C=C(O)/C=C/c2ccc(O)c(OC)c2)ccc1O | -40.4 | -4.9 | . | 80.9* | 17.9 | -13.3 | 29.8µM*
COc1ccc(N2C(=O)C3C(C2=O)C2C=CC3C23CC3)c(OC)c1 (stereo not drawn) | . | . | . | . | . | -13.6 | .
COc1cccc(C(=O)NCC(=O)n2nc(C)cc2C)c1 | . | . | . | . | . | -2.4 | .
CCNC(=O)c1cccc(S(=O)(=O)N2CCCCCC2)c1 | -9.2 | . | -1.8 | 66.8* | 14.6 | . | -20.4%
C[C@@H]1CCCCO[C@H](CN(C)Cc2ccc(C(=O)Nc3ccccc3N)cc2)[C@@H](C)CN([C@H](C)CO)C(=O)c2cc(NS(=O)(=O)c3ccc(F)cc3)ccc2O1 | 58.8* | 2.9 | 14.7 | 60.5* | -7.6 | 2.3 | -10.0%
CCCCNC(=O)C(c1ccc(OCC(=O)OC)c(C(=O)OC)c1)N(CCOC)C(=O)CCCCCN1C(=O)NC(c2ccc(-c3ccccc3)cc2)C(C(=O)OCc2ccccc2)=C1C (stereo not drawn) | -14.9 | 0.5 | 1.2 | 58.8* | 3.9 | . | -3.8%
Cc1c(CCOC(=O)CC23CC4CC(CC(C)(C4)C2)C3)sc[n+]1CC(=O)c1ccccc1 | 62.4* | 2.5 | 70.1 | 76.2* | 0.1 | . | -3.7%
CC(C)(C)c1ccc(Cn2c(=O)cnc3ccccc32)cc1 | 13.8 | -0.1 | -1.8 | 78.3* | 59.9* | 11.4 | -12.8%
COCCCN1C(=O)C(=O)/C(=C(/O)c2ccc(S(=O)(=O)N3CCOCC3)cc2)C1c1ccc(Cl)cc1 (stereo not drawn) | -4.3 | -0.4 | 0.6 | 7.7 | 5.9 | -3.8 | .
Cc1cc(C)c(S(=O)(=O)/N=C2\C=C(Nc3ccc(C(=O)O)cc3)C(=O)c3ccccc32)c(C)c1 | -11.5 | -2.2 | 6.2 | -36.7 | 2.6 | 4.3 | .
CC(C)CC#Cc1ccc([C@@H]2[C@@H](CO)N3CCCCN(S(=O)(=O)c4ccc(F)cc4)C[C@H]23)cc1 | -19.8 | 1.2 | 42.3 | 81.9* | 12.4 | -5.0 | -10.6%
O=C(Nc1ccccc1Cc1ccccc1)c1oc2ccccc2c1COc1ccccc1 | 5.2 | . | . | 9.5 | . | . | .
COc1ccccc1C#Cc1ccc2c(c1)[C@@H]1[C@@H](CCN1C(=O)c1ccccc1)[C@H](CO)N2 | 18.2 | -1.0 | -6.8 | . | -4.6 | . | .
Cc1cccc(N2CCN(C3C(=O)Nc4ccccc4-n4nnnc43)CC2)c1C (stereo not drawn) | 1.7 | 1.5 | -34.0 | 53.8* | -19.7 | . | 4.6%
COc1ccccc1CNC(=O)CSc1ncc(C(=O)Nc2ccccc2)c(=O)n1C | -3.4 | -5.7 | 8.8 | -2.3 | 4.0 | . | .
Cc1ccc(N2CCN(C(=O)c3[nH]c(C(F)(F)F)nc3-c3ccccc3)CC2)cc1 | -15.6 | -0.7 | . | -2.9 | -7.7 | 4.6 | .
CCCc1cc(=O)oc2c3c(c4c(c12)OC(C)(C)C=C4)OC(C)C(C)C3O (stereo not drawn) | 12.0 | 1.8 | . | 72.9* | . | 3.7 | 1.9%
Cc1nn(-c2ccc(F)cc2)c2nc(N)c(C#N)c(-c3ccc(O)c(O)c3)c12 | -27.6 | 4.4 | -6.0 | 57.1* | -3.6 | -5.6 | 3.0%
SMILES | RAD52 anneal inh | CFTR F508del cor | INS-1E GSIS act | EWS-Fli inh | LGR2 inh | RAD54 inh | DNA binder FP
COc1ccccc1-c1ccc(OCCCN2CCC(C(O)(c3ccccc3)c3ccccc3)CC2)cc1 | -15.1 | 2.6 | . | 70.6* | 61.8* | . | -15.4%
O=C(C[C@@H]1C[C@H]2c3cc(NS(=O)(=O)c4ccc(F)cc4)ccc3O[C@H]2[C@H](CO)O1)NCc1ccc(-c2ccccc2)cc1 | 2.3 | -4.6 | -9.1 | 56.0* | 8.1 | -1.5 | -0.1%
CC(=O)c1ccc(N=C2C(=O)Nc3ccccc32)cc1 | -16.3 | -1.8 | -9.7 | 54.3* | -2.6 | 3.2 | -8.9%
CO[C@H]1CN(C)C(=O)c2ccc(NC(=O)NC(C)C)cc2OC[C@H](C)N(Cc2ccccc2)C[C@H]1C | 18.6 | 2.3 | -31.7 | 3.4 | -2.8 | 5.1 | .
COc1ccc2c(c1OC)CN1CCc3cc4c(cc3[C@@H]1[C@@H]2O)OCO4 | . | . | . | . | . | 0.9 | .
Cc1ccc(S(=O)(=O)Nc2ccc3c(c2)CC(=O)N([C@@H](C)CO)C[C@H](C)[C@H](CN(C)Cc2ccc(Oc4ccccc4)cc2)O3)cc1 | 4.9 | 2.4 | 10.3 | -5.6 | 3.1 | -0.1 | .
O=C(c1ccc(F)cc1)N1C[C@@H]2N[C@H](C1)C2c1ccc(-c2ccccc2F)cc1 (stereo partly drawn) | . | -4.6 | 20.4 | 3.1 | 12.3 | . | .
c1ccc(-c2oc3ncnc(NCCCn4ccnc4)c3c2-c2ccccc2)cc1 | 3.6 | . | -55.7 | . | 1.5 | 8.9 | .
Cn1ncc([N+](=O)[O-])c1C(=O)Nc1ccc(-c2nc3ccccc3[nH]2)cc1 | . | . | -9.6 | . | -47.6 | -3.3 | .
COC(=O)C[C@H]1CC[C@@H]2[C@@H](COc3ccc(NS(=O)(=O)c4ccc(F)cc4)cc3C(=O)N2C)O1 | 6.1 | -3.0 | -10.5 | -0.4 | 0.9 | 4.8 | .
CC(=O)c1ccc(N(C(=O)Cn2nnc3ccccc32)C(C(=O)NCc2ccccc2)c2ccccn2)cc1 (stereo not drawn) | -3.1 | . | 17.6 | 62.2* | -4.9 | -5.2 | -5.6%
